Experiment [1] can be described thus: qHTS assay to identify small molecule agonists of the vitamin D receptor (VDR) signaling pathway - cell viability counter screen (AID 743224; active = well fitted curve in the direction sought with a large enough effect in the repeat runs; an effect the other way counts as inactive or inconclusive; note: series mostly up to about 63 µM; % is set by controls: 0 for no effect and ±100 for the full control effect; nearly all actives have a fitted effect of over 50% in size). The procedure, abridged: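 Compounds were pin-transferred onto VDR-bla cells plated 4 h earlier; following 16 h incubation at 37C, cell viability was quantified by CellTiter-Glo luminescence after 30 min at room temperature.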
In general terms: In qHTS, concentration-response curves come from the screen itself.

Experiment [2] can be described thus: qHTS assay to identify small molecule agonists of the NFkB signaling pathway (AID 1159509; active = well fitted curve in the direction sought with a large enough effect in the signal ratio in the repeat runs, not every such curve was filed as active; the % refers to the signal ratio; note: series mostly up to about 61 µM; % is set by controls: 0 for no effect and ±100 for the full control effect). The procedure, abridged: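 Pathway activation was measured in ME-180 cells stably expressing beta-lactamase under NF-kB response element control. Substrate cleavage was read as the 460/530 nm emission shift after 5 hr compound incubation.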
Experiment [3] can be described thus: qHTS assay to identify small molecule agonists of the NFkB signaling pathway - cell viability counter screen (AID 1159515). Note: series mostly up to about 61 µM; % is set by controls: 0 for no effect and ±100 for the full control effect; nearly all actives have a fitted effect of over 55% in size. The procedure, abridged:
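Parallel cytotoxicity counter screen in ME-180 cells carrying an NFkB-response-element beta-lactamase reporter, 2,000 cells/well. Compound exposure lasted 5 hr at 37 C, 5% CO2. Cell viability was quantified by CellTiter-Glo luminescence.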

Experiment [4] in a line: qHTS assay to identify small molecule agonists of the endoplasmic reticulum stress response signaling pathway (AID 1159516; active = well fitted activation curve with a large enough effect in the signal ratio in the repeat runs, not every such curve was filed as active; the % refers to the signal ratio; note: % is set by controls: 0 for no effect and ±100 for the full control effect). In a few lines:
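Using a HeLa line with an ESRE-driven beta-lactamase gene, agonist activity was measured by FRET substrate fluorescence (460 and 530 nm emission) after cells were treated with compounds for 5 hr at 37 C and 5% CO2.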

The nature of experiment [5]: qHTS assay to identify small molecule agonists of the endoplasmic reticulum stress response signaling pathway - cell viability counter screen (AID 1159517).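 Note: HeLa cells carrying an ER stress response element beta-lactamase reporter; series mostly up to about 61 µM; % is set by controls: 0 for no effect and ±100 for the full control effect; nearly all actives have a fitted effect of over 50% in size.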 The procedure, abridged:
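ESRE-bla HeLa cells (1,500/well) were plated overnight at 37 C and exposed to compounds for 5 hr. After the 2 hr beta-lactamase substrate read, CellTiter-Glo went into the same wells, and luminescence was read after 30 min at room temperature.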

Experiment [6] in a line: qHTS assay to identify small molecule antagonists of the retinoid-related orphan receptor gamma (ROR-gamma) signaling pathway - cell viability counter screen (AID 1159520; active = well fitted curve in the direction sought with a large enough effect in the repeat runs; an effect the other way counts as inactive or inconclusive; note: % is set by controls: 0 for no effect and ±100 for the full control effect; nearly all actives have a fitted effect of over 50% in size). The procedure, abridged:
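Cytotoxicity was read from cellular ATP (CellTiter-Glo luminescence) after 16 hr at 37 C with 1 uM doxycycline induction. The inducer was added 2 hr after compound transfer to Tet-on ROR gamma CHO cells.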

For experiment [7], the target named is Nuclear receptor ROR-gamma (Homo sapiens) (UniProt P51449). The experiment can be described thus: qHTS assay to identify small molecule antagonists of the retinoid-related orphan receptor gamma (ROR-gamma) signaling pathway (AID 1159521; active = well fitted curve in the direction sought with a large enough effect in the repeat runs; an effect the other way counts as inactive or inconclusive; note: nearly all actives have a fitted effect of over 50% in size; note: potency is the fitted concentration of half-maximal effect;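 for activity change, negative = inhibition: CHO cells with doxycycline inducible ROR-gamma driving an RORE luciferase reporter; top concentration of the series differs between compounds; % is set by controls: 0 for no effect and ±100 for the full control effect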). In a few lines: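 Test compounds were applied to Tet-on RORγ CHO cells 2 h ahead of doxycycline hyclate (1 uM final). Luciferase reporter activity was quantified by luminescence after 16 h at 37 C and 5% CO2.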

Experiment [8] is described as follows: qHTS assay to identify small molecule agonists of the AP-1 signaling pathway - cell viability counter screen (AID 1159525). Note: nearly all actives have a fitted effect of over 55% in size. The procedure, abridged: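 Intracellular ATP by Cell Titer Glo luminescence (30 min, RT) in the same ME-180 AP-1-bla wells after the 5 h compound exposure at 37 °C. Normalised to tetra n-octyl ammonium bromide and DMSO controls.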
A short description of experiment [9]: qHTS assay to identify small molecule agonists of the AP-1 signaling pathway (AID 1159526). Note: % is set by controls: 0 for no effect and ±100 for the full control effect.
The nature of experiment [10]: qHTS assay to identify small molecule antagonists of the vitamin D receptor (VDR) signaling pathway - cell viability counter screen (AID 743225; active = well fitted curve in the direction sought with a large enough effect in the repeat runs; an effect the other way counts as inactive or inconclusive). In a few lines: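 Compounds were pinned onto VDR-bla HEK 293T cells together with 1-alpha,25-dihydroxyvitamin D3 at 3 nM final. After 16 h at 37C and 5% CO2 plus the reporter readout, cell viability was measured by CellTiter-Glo luminescence (30 min, room temperature).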

Structures are written as SMILES. Inconclusive results are not listed. Values without a mark were called inactive. Active and inactive are the calls of the source. Unless noted, calls come from the whole dose curve.

As to `CC12CCC(CC1=O)C2(C)C` (stereo unspecified), the result in experiment [1], in experiment [2], in experiment [3], in [4], in [5] and in experiment [8] was inactive. Further, the Potency entry in [6], in experiment [7] and in [9] was “inactive” each time.
With `CN(C)C(=O)C(CCN1CCC(O)(c2ccc(Cl)cc2)CC1)(c1ccccc1)c1ccccc1`, the compound was called inactive in [2], in experiment [3], in experiment [4], in [5] and in experiment [8]. Besides, the Potency entry in [6], in [7] and in [9] was “inactive” in each case.
Consider `NC(N)=NS(=O)(=O)c1ccc(N)cc1`, for which the compound was called inactive in experiment [1], in experiment [2], in [3], in experiment [4], in [5] and in experiment [8]. For the same compound, the Potency result in experiment [6], in experiment [7] and in experiment [9] was “inactive” in each case.
For `CSc1ccc(C=O)cc1`, the call in experiment [2], in experiment [3], in experiment [4], in experiment [5] and in experiment [8] was inactive. Also, the Potency result in experiment [6], in [7] and in experiment [9] was “inactive” each time.
`NCCN1CCNC1=O`: the result in experiment [1], in experiment [2], in experiment [3], in [4], in experiment [5] and in experiment [8] was inactive. Also, the Potency result in experiment [6], in experiment [7] and in experiment [9] was “inactive” in each case.
Turning to `CC(C)CCCCCCN`, the compound was called inactive in experiment [1], in experiment [2], in experiment [3], in experiment [4], in experiment [5] and in [8]. Further, the Potency result in [6], in experiment [7] and in experiment [9] was “inactive” in each case.
Take `NC(=O)c1ncn([C@@H]2O[C@H](CO)[C@@H](O)[C@H]2O)c1O`: the call in experiment [1], in [2], in experiment [3], in experiment [4], in experiment [5] and in experiment [8] was inactive. Also, the Potency entry in experiment [6], in [7] and in [9] was “inactive” throughout.
For the compound `O=c1[nH]c2ccccc2c(=O)n1CCCl`, the compound was classed as inactive in experiment [1], in experiment [2], in experiment [3], in experiment [4], in experiment [5] and in experiment [8]. Further, the Potency entry in experiment [6], in experiment [7] and in experiment [9] was “inactive” in each case.
`COCc1ccc(COC)cc1`: the result in [1], in experiment [2], in experiment [3], in experiment [4], in [5] and in [8] was inactive. In addition, the Potency result in [6], in [7] and in experiment [9] was “inactive” each time.
Take `C=C(C)C1CC=C(C)C(O)C1` (stereo unspecified): the compound was called inactive in [1], in experiment [2], in experiment [3], in experiment [4], in [5] and in [8]. For the same compound, the Potency entry in [6], in [7] and in experiment [9] was “inactive” in each case.
In the case of `CCn1cc(C(=O)O)c(=O)c2cc(F)c(N3CCN(C)CC3)cc21`, the outcome in experiment [2], in experiment [3], in experiment [4] and in [5] was inactive. In addition, the activity, negative = cytotoxicity in [6] is 0.209% [at 19 µM]. In addition, in experiment [7], the activity change, negative = inhibition was -0.847% [at 19 µM]. In experiment [8], the viability change, negative = cytotoxic is 2.53% [at 15.8 µM]. Also, in [9], the activation is 0.51% [at 15.8 µM].
As to `CC(C)c1cccc(O)c1`, the compound was classed as inactive in [1], in [2], in experiment [3], in experiment [4], in experiment [5] and in experiment [8]. Also, the Potency result in experiment [6], in [7] and in experiment [9] was “inactive” each time.
Regarding `O=[N+]([O-])c1ccc(CCO)cc1`, the compound was called inactive in [1], in experiment [2], in [3], in [4], in experiment [5] and in experiment [8]. The Potency entry in [6], in [7] and in experiment [9] was “inactive” each time.
As for `CC1=CC(C)C(C=O)C(C)C1` (stereo unspecified), the compound was classed as inactive in [1], in experiment [2], in [3], in experiment [4], in experiment [5] and in experiment [8]. The Potency result in experiment [6], in experiment [7] and in [9] was “inactive” in each case.
For the compound `OCCN1C[C@H](O)[C@@H](O)[C@H](O)[C@H]1CO`, the outcome in experiment [1], in experiment [10], in experiment [2], in experiment [3], in experiment [4] and in experiment [5] was inactive. For the same compound, in experiment [8], the result was inactive. Further, the Potency result in experiment [6], in [7] and in [9] was “inactive” throughout.
For `C=CCn1c(=O)n([C@@H]2O[C@H](CO)[C@@H](O)[C@H]2O)c2nc(N)[nH]c(=O)c21`, the result in experiment [1], in experiment [10], in [2], in experiment [3], in [4] and in experiment [5] was inactive. For the same compound, in [8], the result was inactive. The Potency entry in [6], in experiment [7] and in [9] was “inactive” throughout.
For `CCN1CCCC1CNC(=O)c1cc(S(N)(=O)=O)ccc1OC` (stereo unspecified), the call in experiment [1], in experiment [10], in experiment [2], in experiment [3], in experiment [4] and in [5] was inactive. In addition, the call in experiment [8] was inactive. In addition, the Potency result in experiment [6] and in [9] was “inactive” in each case. Besides, in [7], the Potency was 54.5 µM (active).
With `CC(=O)c1ccc(C)cc1`, the compound was called inactive in [1], in experiment [10], in experiment [2], in experiment [3], in [4] and in [5]. In experiment [8], the result was inactive. In addition, the Potency result in experiment [6], in [7] and in experiment [9] was “inactive” each time.
Turning to `CCCC=O`, the outcome in experiment [1], in [10], in [2], in [3], in [4] and in experiment [5] was inactive. Also, the result in experiment [8] was inactive. The Potency entry in [6], in experiment [7] and in experiment [9] was “inactive” each time.
`Cc1ccccc1C(=O)O`: the outcome in experiment [1], in [10], in [2], in experiment [3], in [4] and in experiment [5] was inactive. Also, in experiment [8], the call was inactive. In addition, the Potency entry in experiment [6], in experiment [7] and in [9] was “inactive” in each case.
As for `CCCc1ccccc1O`, the compound was called inactive in experiment [1], in experiment [2], in [3], in experiment [4], in experiment [5] and in [8]. The Potency result in experiment [6], in experiment [7] and in [9] was “inactive” throughout.
Consider `C[C@H](O)C(=O)Nc1c(I)c(C(=O)NC(CO)CO)c(I)c(C(=O)NC(CO)CO)c1I`, for which the result in experiment [1], in experiment [10], in experiment [2], in experiment [3], in [4] and in [5] was inactive. The compound was called inactive in experiment [8]. Further, the Potency result in [6], in [7] and in [9] was “inactive” throughout.
Consider `C=C(C)C(=O)OCCCCCCCCCCCCCCCCCC`, for which the compound was classed as inactive in experiment [1], in experiment [2], in [3], in [4] and in [5]. Further, the activity, negative = cytotoxicity in experiment [6] was -0.822% [at 19 µM]. Also, in [7], the activity change, negative = inhibition is 0.457% [at 19 µM]. The viability change, negative = cytotoxic in [8] was 1.55% [at 15.8 µM]. Also, the activation in experiment [9] was 0.371% [at 15.8 µM].

The record behind these values is PubChem BioAssay (Tox21).
